Measured values published in PubChem BioAssay (NCATS).
Records with an inconclusive call do not appear. Activity calls are given as the source filed them. Unless noted, calls come from the whole dose curve.

Legend:
[1] = target: Estrogen receptor (Homo sapiens) (UniProt P03372); experiment: qHTS assay for small molecule antagonists of estrogen receptor alpha signaling (AID 588513; active = well fitted curve in the direction sought with a large enough effect in the signal ratio, with a control signal flat, not every such curve was filed as active; the % refers to the signal ratio; note: % is set by controls: 0 for no effect and ±100 for the full control effect)
Summary of the method: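 ER-alpha-UAS-bla GripTite HEK 293 cells in 2% charcoal/dextran-treated FBS medium; compounds titrated (1:2, duplicate), then stimulated with 0.5 nM 17-beta-estradiol for 18 h at 37C. CCF4 beta-lactamase fluorescence; Hill-fit IC50 and efficacy.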

[2] = target: Androgen receptor (Homo sapiens) (UniProt P10275); experiment: qHTS assay for small molecule agonists of androgen receptor signaling (AID 588515; active = well fitted curve in the direction sought with a large enough effect in the signal ratio, with a control signal flat; the % refers to the signal ratio; note: % is set by controls: 0 for no effect and ±100 for the full control effect); conditions: AR-UAS-bla HEK293, beta-lactamase ratio, agonist 16 h; stronger effect = higher value
Summary of the method: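 EC50 and efficacy came from Hill fits of titrations (up to 92 uM) normalized to 30 nM R1881 as 100% and DMSO as 0%. Compound exposure was 16 h at 37 C on AR-UAS-bla HEK293 cells, with a 405/460/530 nm CCF4 fluorescence read.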

[3] = target: Androgen receptor (Homo sapiens) (UniProt P10275); experiment: qHTS assay for small molecule antagonists of androgen receptor signaling (AID 588516; active = well fitted curve in the direction sought with a large enough effect in the signal ratio, with a control signal flat, not every such curve was filed as active; the % refers to the signal ratio; note: % is set by controls: 0 for no effect and ±100 for the full control effect)
Summary of the method: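 AR-UAS-bla GripTite HEK 293 cells (2000/well) treated with compound titrations plus 10 nM R1881 for 16 h at 37C. Beta-lactamase read by CCF4 FRET (460/530 nm); IC50 from Hill fits, normalized to R1881 and DMSO control wells.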

[4] = target: Bile acid receptor (Homo sapiens) (UniProt Q96RI1); experiment: qHTS assay for small molecule antagonists of farnesoid X receptor signaling (AID 588526); note: % is set by controls: 0 for no effect and ±100 for the full control effect
Summary of the method: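 Concentration-response titrations were fitted to the Hill equation for half-maximal inhibition and maximal response, with data normalised to 50 uM chenodeoxycholic acid and DMSO control wells. Cells: FXR-UAS-bla HEK293T, dialyzed FBS.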

[5] = target: Bile acid receptor (Homo sapiens) (UniProt Q96RI1); experiment: qHTS assay for small molecule agonists of farnesoid X receptor signaling (AID 588527); conditions: HEK293T FXR-UAS-bla, beta-lactamase ratio, 16 h; activation: stronger effect = higher value;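 note: series mostly up to about 77 µM; 0% = vehicle basal and 100% = reference agonist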
Summary of the method: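 Quantitative HTS used FXR-UAS-bla HEK293T cells with 16 h compound incubation at 37 C. EC50 values came from concentration-response curves normalized to chenodeoxycholic acid.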

[6] = target: Glucocorticoid receptor (Homo sapiens) (UniProt P04150); experiment: qHTS assay for small molecule agonists of glucocorticoid receptor signaling (AID 588532; active = well fitted curve in the direction sought with a large enough effect in the signal ratio, with a control signal flat; the % refers to the signal ratio;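 note: 100% = dexamethasone at 0.1 µM and 0% = DMSO only wells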); conditions: HeLa MMTV-bla, beta-lactamase ratio, agonist, 18 h; stronger effect = higher value; percent of dexamethasone control, DMSO zero
Summary of the method: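 Stimulation of a glucocorticoid response element-driven beta-lactamase gene was measured in HeLa cells. Responses were scaled between DMSO basal and 0.1 uM dexamethasone, then fitted for half-maximal stimulation.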

[7] = target: Glucocorticoid receptor (Homo sapiens) (UniProt P04150); experiment: qHTS assay for small molecule antagonists of glucocorticoid receptor signaling (AID 588533; active = well fitted inhibition curve with a large enough effect in the signal ratio, with a control signal flat, not every such curve was filed as active; the % refers to the signal ratio)
Summary of the method: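 Antagonist-mode qHTS: compound titrations added to GRE-bla HeLa cells, then dexamethasone 2 nM final; 18 h, 37 C. CCF4 FRET fluorescence normalized to dexamethasone and DMSO; IC50 from Hill fit.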

[8] = target: Peroxisome proliferator-activated receptor delta (Homo sapiens) (UniProt Q03181); experiment: qHTS assay for small molecule agonists of peroxisome proliferator-activated receptor delta signaling (AID 588534);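 note: 0% = DMSO basal wells and 100% = positive control agonist at 10 µM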
Summary of the method: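 Cell-based beta-lactamase reporter assay run in agonist mode: cells seeded and incubated 5 hrs at 37 C, compounds added and incubated 18 hrs at 37 C. CCF4 dye fluorescence read after 2 hrs at RT; EC50 and efficacy from Hill fits.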

[9] = qHTS assay for small molecule antagonists of peroxisome proliferator-activated receptor delta signaling (AID 588535; active = well fitted inhibition curve with a large enough effect in the signal ratio, with a control signal flat, not every such curve was filed as active; the % refers to the signal ratio;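 for max response: cells co-treated with a PPAR-delta agonist as stimulator during compound exposure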); conditions: HEK293T PPARd-UAS-bla, beta-lactamase FRET ratio, 18 h; 460 nm channel
Summary of the method: (§1)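 GeneBLAzer PPAR-delta-UAS-bla HEK293T cells in medium with 2% charcoal/dextran FBS were preincubated 5 hrs at 37 C, then given compounds, incubated 18 hrs at 37 C, and read by CCF4 beta-lactamase fluorescence; IC50 from Hill fits.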

[10] = target: Peroxisome proliferator-activated receptor delta (Homo sapiens) (UniProt Q03181); experiment: as above
Summary of the method: as §1

[11] = target: Peroxisome proliferator-activated receptor gamma (Homo sapiens) (UniProt P37231); experiment: qHTS assay for small molecule antagonists of peroxisome proliferator-activated receptor gamma signaling (AID 588537; active = well fitted inhibition curve with a large enough effect in the signal ratio, with a control signal flat, not every such curve was filed as active; the % refers to the signal ratio;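 note: reporter cells co-stimulated with 50 nM rosiglitazone agonist during compound treatment; % of control where 0% means no effect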)
Summary of the method: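 PPAR-gamma-UAS-bla HEK293 cells (3000/well, 1% charcoal/dextran-stripped FBS) were preincubated 6-6.5 h at 37 C, given titrated compounds, then stimulated with 50 nM rosiglitazone for 16 h. Beta-lactamase activity was read with CCF4 dye; IC50 came from Hill fits.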

[12] = qHTS assay for small molecule agonists of retinoid X receptor alpha signaling (AID 588544); conditions: HEK293T RXRa-UAS-bla, beta-lactamase reporter, 18 h; 530 nm emission;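 for activation: 0% = DMSO basal wells and 100% = reference agonist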
[13] = target: Retinoic acid receptor RXR-alpha (Homo sapiens) (UniProt P19793); experiment: as above
[14] = target: Thyroid hormone receptor beta (Homo sapiens) (UniProt P10828); experiment: qHTS assay for small molecule agonists of thyroid hormone receptor beta signaling (AID 588545)
Summary of the method: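 In this cell-based screen, titrated compounds act on HEK 293 cells held in medium with 2% charcoal/dextran FBS, NEAA and pyruvate for 18 hrs at 37 C. Responses are expressed relative to T3 (10 nM) as 100% and basal DMSO as 0%.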

[15] = qHTS assay for small molecule antagonists of retinoid X receptor alpha signaling (AID 588546; active = well fitted inhibition curve with a large enough effect in the signal ratio, with a control signal flat, not every such curve was filed as active; the % refers to the signal ratio); conditions: HEK293T RXRa-UAS-bla, beta-lactamase ratio, antagonist mode; measured here: W530 green channel, cytotoxicity proxy
Summary of the method: (§2)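 Beta-lactamase reporter inhibition, read as CCF4 fluorescence ratio (ex 405, em 460/530 nm) after 2 h at RT. HEK293T UAS-bla cells, 2500/well, were stimulated with 9-cis-RA at 500 or 100 nM final alongside test compound for 18 h at 37 C.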

[16] = target: Retinoic acid receptor RXR-alpha (Homo sapiens) (UniProt P19793); experiment: as above; conditions: HEK293T RXRa-UAS-bla, beta-lactamase ratio, antagonist mode
Summary of the method: as §2

[17] = target: Thyroid hormone receptor beta (Homo sapiens) (UniProt P10828); experiment: qHTS assay for small molecule antagonists of thyroid hormone receptor beta signaling (AID 588547; active = well fitted inhibition curve with a large enough effect in the signal ratio, with a control signal flat, not every such curve was filed as active; the % refers to the signal ratio); conditions: TR-UAS-bla HEK293, beta-lactamase ratio, antagonist mode, 18 h
Summary of the method: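 TR-UAS-bla GripTite HEK293 cells in 2% charcoal/dextran FBS medium were preincubated 4 h at 37 C, given compound (0.59 nM to 92 uM) plus 0.4 nM T3 (final) for 18 h, then CCF4 for 2 h at RT; Hill fit gave IC50.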

[18] = qHTS assay for small molecule agonists of the antioxidant response element (ARE) signaling pathway (AID 651741; active = well fitted activation curve with a large enough effect in the signal ratio; the % refers to the signal ratio; note: % of control where 0% means no effect)
Summary of the method: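 ARE-bla HepG2 cells (beta-lactamase reporter under ARE control) were plated at 2,000 cells/well, preincubated 5 h at 37 C/5% CO2, then treated with DMSO-dissolved compounds for 16 h at 37 C; LiveBLAzer B/G FRET substrate added, fluorescence read after 2 h at room temperature.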

[19] = qHTS assay for small molecule activators of the nuclear factor-kappa B (NF-kB) signaling pathway (AID 651749; active = well fitted activation curve with a large enough effect in the signal ratio; the % refers to the signal ratio; note: series mostly up to about 77 µM; % of control where 0% means no effect); conditions: NF-kB-bla ME-180 cells, beta-lactamase FRET ratio, 16 h; activation: stronger effect = higher value
Summary of the method: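 ME-180 cells stably carrying a beta-lactamase reporter under an NF-kB response element were exposed to compound or DMSO vehicle for 16 hr at 37C, 5% CO2. Pathway activation was read by FRET, since reporter expression disrupts FRET.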

[20] = target: Peroxisome proliferator-activated receptor alpha (Homo sapiens) (UniProt Q07869); experiment: qHTS assay for small molecule agonists of the peroxisome proliferator-activated receptor alpha (PPARalpha) signaling pathway (AID 651778; active = well fitted curve in the direction sought with a large enough effect; an effect the other way counts as inactive or inconclusive; note: % of control where 0% means no effect); conditions: PathHunter PPARalpha complementation, chemiluminescence, 6 h; stronger effect = higher value
Summary of the method: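 Cells plated at 2,000/well and held overnight at 37 C, 5% CO2, then compound added by pin tool for 6 hr; after PathHunter detection reagent and 60 min at room temperature, chemiluminescence from enzyme complementation was read.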

[21] = qHTS assay for small molecule agonists of the antioxidant response element (ARE) signaling pathway measured by Nrf2-dependant transcriptional activity (AID 720636; active = well fitted curve in the direction sought with a large enough effect in the repeat runs; an effect the other way counts as inactive or inconclusive;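 note: HepG2 cells with an ARE-driven luciferase reporter; % of control where 0% means no effect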)
Summary of the method: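 First, ARE-luc HepG2 cells attached for 6 hr at 37 C in 1% dialyzed FBS medium. Next, compound or DMSO was added and incubated 16 hr. Finally, ONE-Glo reagent was added and luminescence measured after 30 min.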

[22] = qHTS assay for cell viability of HEK293 cells (AID 743288; active = well fitted curve in the direction sought with a large enough effect; an effect the other way counts as inactive or inconclusive; note: % is set by controls: 0 for no effect and ±100 for the full control effect; nearly all actives have a fitted effect of over 50% in size); conditions: ATP luminescence (CellTiter-Glo), 18 h; max response: stronger effect = lower value
Summary of the method: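 Parental HEK293 cells, 2,000 per well, preincubated at least 5 h at 37 C, then exposed to compounds in DMSO for 18 h at 37 C. Viability by CellTiter-Glo ATP luminescence after 30 min at room temperature.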

[23] = qHTS assay for cell viability of the p53RE-bla HCT-116 cell line (AID 743292; active = well fitted curve in the direction sought with a large enough effect; an effect the other way counts as inactive or inconclusive; note: % is set by controls: 0 for no effect and ±100 for the full control effect; nearly all actives have a fitted effect of over 55% in size)
Summary of the method: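 Quantitative high-throughput format: compounds in DMSO were pinned onto p53RE-bla HCT-116 cells (4,000/well) and incubated 16 h at 37 C. Total intracellular ATP, read by CellTiter-Glo luminescence, reflects viable cell number.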

[24] = target: Nuclear receptor subfamily 1 group I member 2 (Rattus norvegicus) (UniProt Q9R1A7); experiment: qHTS assay for small molecule activators of the rat pregnane X receptor (rPXR) signaling pathway (AID 651751; call rule not given here; note: 0% is about no effect); conditions: rPXR reporter cells, luciferase (One-Glo), 24 h
[25] = qHTS assay for small molecule activators of the human pregnane X receptor (PXR) signaling pathway (AID 720659; call rule not given here; note: 0% is about no effect)

Chain of Retinoic acid receptor RXR-alpha (Homo sapiens) (P19793 whole entry, looked up): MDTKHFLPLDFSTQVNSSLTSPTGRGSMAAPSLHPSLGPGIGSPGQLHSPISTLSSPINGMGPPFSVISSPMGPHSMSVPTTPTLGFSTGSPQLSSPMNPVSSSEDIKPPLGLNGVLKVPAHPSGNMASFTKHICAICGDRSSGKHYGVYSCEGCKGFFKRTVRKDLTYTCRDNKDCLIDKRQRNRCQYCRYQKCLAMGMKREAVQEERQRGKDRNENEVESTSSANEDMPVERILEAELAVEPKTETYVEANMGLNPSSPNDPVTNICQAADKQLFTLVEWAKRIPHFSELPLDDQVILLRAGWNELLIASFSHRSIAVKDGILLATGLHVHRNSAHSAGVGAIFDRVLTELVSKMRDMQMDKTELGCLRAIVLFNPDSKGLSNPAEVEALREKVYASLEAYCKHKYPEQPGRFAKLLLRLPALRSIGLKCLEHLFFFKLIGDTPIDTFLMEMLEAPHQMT
Chain of Bile acid receptor (Homo sapiens) (Q96RI1 whole entry, looked up): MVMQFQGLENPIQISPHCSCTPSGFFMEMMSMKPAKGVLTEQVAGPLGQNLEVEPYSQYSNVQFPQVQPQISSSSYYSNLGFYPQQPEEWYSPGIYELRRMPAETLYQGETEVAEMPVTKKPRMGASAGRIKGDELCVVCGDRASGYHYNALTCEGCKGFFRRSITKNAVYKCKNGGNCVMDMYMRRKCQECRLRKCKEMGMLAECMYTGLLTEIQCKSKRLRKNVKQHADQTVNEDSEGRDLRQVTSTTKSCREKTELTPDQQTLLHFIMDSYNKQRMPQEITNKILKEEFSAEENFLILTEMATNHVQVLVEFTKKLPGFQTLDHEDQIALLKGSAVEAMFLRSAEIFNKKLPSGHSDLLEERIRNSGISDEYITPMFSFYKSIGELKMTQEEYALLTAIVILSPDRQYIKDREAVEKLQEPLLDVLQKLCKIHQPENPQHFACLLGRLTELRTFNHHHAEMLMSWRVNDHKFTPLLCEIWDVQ
Chain of Thyroid hormone receptor beta (Homo sapiens) (P10828 whole entry, looked up): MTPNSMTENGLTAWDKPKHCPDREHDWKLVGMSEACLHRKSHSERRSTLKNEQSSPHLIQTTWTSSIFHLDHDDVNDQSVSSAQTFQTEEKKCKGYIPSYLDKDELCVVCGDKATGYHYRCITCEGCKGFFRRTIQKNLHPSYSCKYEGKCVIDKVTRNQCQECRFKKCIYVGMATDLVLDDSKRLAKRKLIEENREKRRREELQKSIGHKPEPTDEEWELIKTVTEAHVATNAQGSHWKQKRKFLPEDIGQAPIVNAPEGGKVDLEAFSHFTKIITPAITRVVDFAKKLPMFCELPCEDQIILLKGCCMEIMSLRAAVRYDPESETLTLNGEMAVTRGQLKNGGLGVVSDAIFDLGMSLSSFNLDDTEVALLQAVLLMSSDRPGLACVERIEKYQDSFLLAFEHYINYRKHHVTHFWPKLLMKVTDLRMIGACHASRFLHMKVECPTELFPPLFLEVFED
Chain of Androgen receptor (Homo sapiens) (P10275 whole entry, looked up): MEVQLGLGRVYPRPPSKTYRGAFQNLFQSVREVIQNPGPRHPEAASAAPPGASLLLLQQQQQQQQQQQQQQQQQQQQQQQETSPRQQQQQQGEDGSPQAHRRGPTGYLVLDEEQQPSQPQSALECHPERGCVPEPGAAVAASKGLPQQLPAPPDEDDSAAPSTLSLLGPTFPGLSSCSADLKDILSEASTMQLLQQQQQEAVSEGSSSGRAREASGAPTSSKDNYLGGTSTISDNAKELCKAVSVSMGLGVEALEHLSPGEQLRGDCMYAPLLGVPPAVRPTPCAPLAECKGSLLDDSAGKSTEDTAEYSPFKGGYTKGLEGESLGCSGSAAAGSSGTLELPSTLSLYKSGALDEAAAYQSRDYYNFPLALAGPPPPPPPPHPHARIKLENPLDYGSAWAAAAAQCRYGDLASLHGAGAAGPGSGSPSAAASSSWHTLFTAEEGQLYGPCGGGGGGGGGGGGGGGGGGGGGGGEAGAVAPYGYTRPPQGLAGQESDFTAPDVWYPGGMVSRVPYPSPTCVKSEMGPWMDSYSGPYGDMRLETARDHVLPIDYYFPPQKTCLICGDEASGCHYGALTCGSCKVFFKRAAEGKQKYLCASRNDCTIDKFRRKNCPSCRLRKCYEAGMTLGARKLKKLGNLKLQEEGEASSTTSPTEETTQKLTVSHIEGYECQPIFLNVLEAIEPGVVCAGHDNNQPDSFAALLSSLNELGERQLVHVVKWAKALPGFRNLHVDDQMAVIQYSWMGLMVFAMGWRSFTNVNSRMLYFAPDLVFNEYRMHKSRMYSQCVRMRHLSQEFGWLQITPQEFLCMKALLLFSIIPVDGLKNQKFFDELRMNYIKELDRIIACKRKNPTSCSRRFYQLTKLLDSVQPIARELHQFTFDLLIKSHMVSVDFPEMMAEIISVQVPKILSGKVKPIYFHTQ
Chain of Peroxisome proliferator-activated receptor delta (Homo sapiens) (Q03181 whole entry, looked up): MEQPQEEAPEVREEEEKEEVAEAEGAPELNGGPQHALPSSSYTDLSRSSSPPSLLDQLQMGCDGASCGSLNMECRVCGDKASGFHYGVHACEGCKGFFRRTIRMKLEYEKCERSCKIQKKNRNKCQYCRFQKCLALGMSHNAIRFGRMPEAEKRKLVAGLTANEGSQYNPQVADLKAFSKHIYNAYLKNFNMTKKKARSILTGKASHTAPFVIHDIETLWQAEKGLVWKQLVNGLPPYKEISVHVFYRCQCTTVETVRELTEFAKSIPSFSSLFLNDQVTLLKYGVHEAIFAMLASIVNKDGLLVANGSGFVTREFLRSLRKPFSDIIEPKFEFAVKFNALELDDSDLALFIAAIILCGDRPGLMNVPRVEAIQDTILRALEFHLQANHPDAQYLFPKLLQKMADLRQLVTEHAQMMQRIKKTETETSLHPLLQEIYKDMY
Chain of Glucocorticoid receptor (Homo sapiens) (P04150 whole entry, looked up): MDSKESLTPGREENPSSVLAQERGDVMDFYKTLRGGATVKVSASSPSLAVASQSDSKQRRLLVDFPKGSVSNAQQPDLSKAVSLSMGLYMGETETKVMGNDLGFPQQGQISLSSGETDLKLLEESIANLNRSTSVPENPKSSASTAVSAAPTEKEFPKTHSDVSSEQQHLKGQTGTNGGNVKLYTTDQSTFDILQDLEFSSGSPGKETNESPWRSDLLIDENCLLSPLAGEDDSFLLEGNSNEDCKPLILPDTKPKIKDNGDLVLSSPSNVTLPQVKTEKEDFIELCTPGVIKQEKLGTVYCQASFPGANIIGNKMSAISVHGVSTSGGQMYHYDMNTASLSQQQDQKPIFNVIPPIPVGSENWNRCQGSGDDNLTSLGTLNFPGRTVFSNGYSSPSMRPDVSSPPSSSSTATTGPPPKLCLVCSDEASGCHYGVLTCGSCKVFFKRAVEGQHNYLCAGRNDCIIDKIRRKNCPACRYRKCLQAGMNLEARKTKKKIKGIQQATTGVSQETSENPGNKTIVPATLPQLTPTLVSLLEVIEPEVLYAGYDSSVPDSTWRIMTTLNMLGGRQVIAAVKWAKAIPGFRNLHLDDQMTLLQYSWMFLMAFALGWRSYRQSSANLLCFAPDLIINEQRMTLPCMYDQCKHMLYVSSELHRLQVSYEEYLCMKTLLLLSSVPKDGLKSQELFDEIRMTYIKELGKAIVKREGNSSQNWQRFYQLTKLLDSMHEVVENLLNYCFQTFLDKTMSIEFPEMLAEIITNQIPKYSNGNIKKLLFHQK
Chain of Peroxisome proliferator-activated receptor gamma (Homo sapiens) (P37231 whole entry, looked up): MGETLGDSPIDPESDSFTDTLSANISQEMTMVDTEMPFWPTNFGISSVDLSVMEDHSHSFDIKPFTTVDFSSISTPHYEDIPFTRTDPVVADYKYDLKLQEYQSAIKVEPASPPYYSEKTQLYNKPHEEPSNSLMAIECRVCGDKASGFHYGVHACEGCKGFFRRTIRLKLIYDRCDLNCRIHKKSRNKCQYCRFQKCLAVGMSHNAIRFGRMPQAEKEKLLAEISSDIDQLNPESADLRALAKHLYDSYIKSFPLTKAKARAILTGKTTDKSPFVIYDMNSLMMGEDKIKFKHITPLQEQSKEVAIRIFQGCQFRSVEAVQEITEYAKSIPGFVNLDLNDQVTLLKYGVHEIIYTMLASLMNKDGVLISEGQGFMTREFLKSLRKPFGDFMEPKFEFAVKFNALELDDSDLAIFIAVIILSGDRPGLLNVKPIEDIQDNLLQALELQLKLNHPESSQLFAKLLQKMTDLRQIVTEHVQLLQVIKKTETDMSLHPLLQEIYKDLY
Chain of Nuclear receptor subfamily 1 group I member 2 (Rattus norvegicus) (Q9R1A7 whole entry, looked up): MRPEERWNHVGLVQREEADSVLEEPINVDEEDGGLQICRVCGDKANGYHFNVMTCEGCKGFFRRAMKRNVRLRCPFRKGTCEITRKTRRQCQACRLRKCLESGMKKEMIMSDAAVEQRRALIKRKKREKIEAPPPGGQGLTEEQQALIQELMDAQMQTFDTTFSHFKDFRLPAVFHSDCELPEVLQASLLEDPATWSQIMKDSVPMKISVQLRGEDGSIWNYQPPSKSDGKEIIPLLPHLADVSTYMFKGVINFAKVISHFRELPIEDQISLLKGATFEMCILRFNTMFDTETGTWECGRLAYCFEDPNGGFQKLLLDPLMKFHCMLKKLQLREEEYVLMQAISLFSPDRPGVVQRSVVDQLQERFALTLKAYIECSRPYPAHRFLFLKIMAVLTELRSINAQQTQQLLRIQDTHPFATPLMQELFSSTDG
Chain of Peroxisome proliferator-activated receptor alpha (Homo sapiens) (Q07869 whole entry, looked up): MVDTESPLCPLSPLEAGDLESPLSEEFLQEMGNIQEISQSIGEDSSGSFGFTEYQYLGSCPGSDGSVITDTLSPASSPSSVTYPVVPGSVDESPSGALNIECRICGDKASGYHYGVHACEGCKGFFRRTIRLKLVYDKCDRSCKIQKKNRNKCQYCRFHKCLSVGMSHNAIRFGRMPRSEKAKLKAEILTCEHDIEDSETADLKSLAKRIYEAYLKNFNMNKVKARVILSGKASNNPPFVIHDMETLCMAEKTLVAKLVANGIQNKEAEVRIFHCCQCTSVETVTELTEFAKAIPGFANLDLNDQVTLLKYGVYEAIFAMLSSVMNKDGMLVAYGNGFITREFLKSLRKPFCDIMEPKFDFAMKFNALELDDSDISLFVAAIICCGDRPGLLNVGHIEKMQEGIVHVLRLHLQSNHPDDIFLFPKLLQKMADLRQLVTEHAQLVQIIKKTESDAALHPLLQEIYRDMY

CCCCOP(=O)(O)OCCCC
-20.1%: max response [12]
24.1%: max response [9]
inactive: Potency [1] | activation [2] -1.97% | outcome [3] | Potency [4] | activation [5] 1.99% | activation [6] -1.37% | Potency [7] | Potency [8] | outcome [10] | Potency [11] | outcome [13] | Potency [14] | max response [16] -17.7% | activity change % (negative = inhibition) [17] 3.56% | Potency [18] | activation [19] 1.33% | max response [20] -1.16% | Potency [21] | max response [22] -9.76% | outcome [23] | max response [24] 5.92% | outcome [25]
-2.61%: max response [15]
